ssDAF12 agonist: S. stercoralis DAF-12 nuclear receptor activators, primary screen, cell-based, luminescence, HEK293, GRIP1 co-expression, lit1-tk-luc; 1% of 370,000 active; HEK293 ssDAF-12/GRIP1 lit1-tk-luc reporter; % of 3 µM dafachronic acid response; activation, % at 6.8 µM; Nuclear hormone receptor DAF-12 (Strongyloides stercoralis); AID 652126, 2013;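 active = activation above the mean over all tested compounds plus 3 SD, cut at about 0.9% in these data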;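 also: 0% = DMSO-only wells and 100% = 3 µM delta7-dafachronic acid wells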
DAX1 inh-1: DAX1 (NR0B1) inhibitors on StAR promoter, primary screen, cell-based, luminescence, SF-1 (NR5A1), full-length DAX-1. HEK293T StAR-luciferase reporter, SF-1/DAX-1 repression relief. inhibition, % at 6.8 µM. 1.1% of 370,000 active;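 active = inhibition above the mean over all tested compounds plus 3 SD, cut at about 3.6% in these data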;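 also: 0% = DAX-1 cells with DMSO and 100% = cells lacking DAX-1 with DMSO; higher inhibition means more luminescence from relief of DAX-1 repression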
hgDAF12 agonist: H. glycines DAF-12 receptor agonists, primary screen, cell-based, luminescence, HEK293, GAL4 fusion, UAS-luciferase; Nuclear hormone receptor DAF-12 (Heterodera glycines), GAL4 fusion; HEK293 GAL4-hgDAF12 UAS-luciferase reporter, agonist luminescence; normalized to butyrate control; activation, % at 6.8 µM; 1.8% of 370,000 active; AID 687014, 2013;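 active = activation above a cutoff set at the mean of all screened compounds plus 3 SD, cut at about 10% in these data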;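 also: 0% = DMSO wells and 100% = sodium butyrate wells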
hcDAF12 agonist: H. contortus DAF-12 nuclear receptor activators, primary screen, cell-based, luminescence, HEK293, lit1-tk-luc reporter | 1.4% of 370,000 active | HEK293 hcDAF-12 lit1-tk-luc reporter; 0% DMSO, 100% Δ7-dafachronic acid | activation, % at 6.8 µM;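 active = activation above the mean of all tested compounds plus 3 SD, cut at about 5.5% in these data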;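 also: 100% = response to 3 µM Δ7-dafachronic acid high control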
DAX1 inh-2: DAX1 (NR0B1) inhibitors, primary screen, cell-based, HEK293, Gal4-DAX1, luciferase luminescence; Nuclear receptor subfamily 0 group B member 1 (Homo sapiens), P51843; HEK293 Gal4-DAX1 luciferase reporter; inhibition, % at 6.75 µM; 0.99% of 340,000 active;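 active = inhibition above the mean over all tested compounds plus 3 SD, cut at about 4.2% in these data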;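 also: 0% = DAX1-transfected cells with DMSO and 100% = empty-vector control cells with DMSO; inhibition shows as a rise in luminescence from relieved DAX1 repression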
Target sequence (P51843 207-470 limits assumed): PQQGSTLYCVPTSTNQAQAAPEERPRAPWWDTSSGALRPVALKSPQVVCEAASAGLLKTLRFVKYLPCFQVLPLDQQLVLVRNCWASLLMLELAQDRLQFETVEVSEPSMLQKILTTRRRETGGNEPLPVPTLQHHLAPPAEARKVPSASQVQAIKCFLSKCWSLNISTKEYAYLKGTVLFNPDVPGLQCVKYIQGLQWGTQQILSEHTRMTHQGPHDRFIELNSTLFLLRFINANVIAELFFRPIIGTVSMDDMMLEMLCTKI
The depositor's hits bear a star; · = no result given. The list is not random: actives were taken first. Their share in the collection is about 4.1%.

SMILES	ssDAF12 agonist	DAX1 inh-1	hgDAF12 agonist	hcDAF12 agonist	DAX1 inh-2
Cc1ccc2occ(/C=N/NC(=O)[C@@H](N)Cc3ccccc3)c(=O)c2c1	-0.8	-0.1	3.8	-0.1	5.3*
CC(=O)Cc1nsc(Nc2ccc(C)cc2)n1	0.8	4.2*	12.2*	4.6	2.6
CC(C)c1ccc(NC(=O)NN2CCOCC2)cc1	1.5*	4.3*	12.6*	2.7	5.0*
COc1ccc(NC(=O)C/C(C)=N/NC(=O)c2ccccn2)c(OC)c1	-0.2	2.8	12.0*	4.5	0.9
Cc1cccnc1NC(=O)Nc1ccc(Cl)cc1	0.3	1.0	7.1	2.8	4.3*
CCCCN(C(=O)c1ccc(N(C)S(=O)(=O)c2ccc(C)cc2)cc1)c1c(N)n(CCC)c(=O)[nH]c1=O	-1.0	0.9	-0.2	0.0	0.8
Cc1[nH]c2ccc(C(=O)Nc3ccncc3)cc2c1C	-1.7	-0.5	-1.2	-3.0	-1.4
COc1cc(O)cc2occ(-c3ccc(O)cc3)c(=O)c12	-1.3	-0.2	1.2	0.4	1.7
CCN(CC)C(=O)Cn1cc(S(=O)(=O)CC(=O)Nc2ccc3c(c2)OCCO3)c2ccccc21	2.0*	-0.2	1.5	-0.1	1.4
COc1ccc(C)cc1NC(=O)C1CC1c1ccccc1 (stereo unspecified)	-2.0	0.5	4.9	-1.4	3.6
CCn1c(CNC(=O)c2ccc(Cl)cc2)nnc1SCC(=O)N1CCOCC1	-1.0	4.5*	-0.1	0.1	0.6
CC(=O)N1C[C@@H](CN2C(=O)CCC2=O)[C@@H]2C[C@H]1c1ccccc1N2C	-0.8	1.0	-2.7	-1.1	·
COc1ccc(NC(C)=O)cc1NC(C)C(=O)Nc1ccccc1F (stereo unspecified)	-0.9	0.3	-2.2	0.6	5.7*
COC(=O)[C@]12C[C@H](CC(=O)N3CCSCC3)C(=O)N(Cc3ccccc3)C1=C[C@H](C(C)C)O[C@@H]2C1CC1	-0.7	-0.3	0.4	-0.8	·
CCc1ccc(Nc2ncc3c(n2)CC(C)CC3=O)cc1 (stereo unspecified)	-0.2	3.8*	10.0	1.2	0.8
Cc1c(C(=O)N/N=C/c2ccoc2)cccc1[N+](=O)[O-]	-1.0	0.1	0.9	0.3	1.0
COc1ccc(C(=O)NC(=S)Nc2ccccc2F)cc1	-0.5	1.2	10.9*	1.7	0.9
CCC(C)c1ccc2oc(-c3ccc(NC(=O)c4ncn[nH]4)cc3)nc2c1 (stereo unspecified)	-1.3	-0.1	-1.0	-1.2	1.3
O=C(O)CCSc1nc(C(F)(F)F)cc(=O)n1-c1ccccc1	-1.1	0.4	-1.6	-0.3	5.7*
Cc1cccc(-c2nnc(-c3ccc4ccccc4c3)o2)c1	0.4	3.6*	11.6*	3.8	4.3*
Cc1ccc(-c2nnc(-c3ccccc3)o2)cc1	0.3	3.4	11.5*	4.3	1.4
COc1ccc(-c2nc(CSCC(=O)N3CCN(C)CC3)c(C)o2)cc1OC	-0.7	-0.4	-2.6	-0.5	6.1*
CC(=O)C1=C(C)N(Cc2ccc(F)cc2)C(=S)NC1c1cccc(F)c1 (stereo unspecified)	-1.2	0.5	0.6	-1.2	·
CC(=O)CC[C@H]1CC[C@]2(CCCN(C(=O)c3ccc4ccccc4n3)C2)O1	-1.4	-0.4	0.6	0.2	·
COc1cccc(OCc2cc(C(=O)N(C)C3CCOCC3)no2)c1	-0.8	0.0	0.7	4.0	0.3
O=c1ccc(N=Nc2ccccc2)ccc1O	-0.3	0.0	3.6	3.5	-0.1
COc1ccccc1Cc1c(-c2ccc(F)cc2)nc2ccc(Br)cn12	1.3*	0.3	7.8	3.0	·
CC(C)CN(C(=O)COC(=O)CCc1nc2ccccc2s1)c1c(N)n(Cc2ccccc2)c(=O)[nH]c1=O	-0.8	3.7*	1.1	1.7	0.8
O=C(Nc1nnc(-c2ccc(F)cc2)s1)C1CCN(S(=O)(=O)c2ccc(Cl)cc2)CC1	-0.5	0.6	0.4	-1.5	0.9
CS(=O)(=O)c1ccccc1-c1nc(-c2ccc(C(F)(F)F)cc2)no1	-1.5	-0.8	0.9	-2.5	-1.0

Screening data (PubChem BioAssay)
